# Legend:
# Type in all cases: functional
# [1] = biological target: Solute carrier family 2, facilitated glucose transporter member 1 (Homo sapiens) (UniProt P11166); assay: ST_JUDE_LEISH: Cytotoxicity at 2uM final concentration against transgenic Leishmania Mexicana promastigotes LmGLUT1 that are glucose transport deficient and complemented with the human glucose transporter GLUT1. Activity is measured by DNA content using SYBR green in vitro
# [2] = biological target: Hexose transporter 1 (Plasmodium falciparum) (UniProt O97467); assay: ST_JUDE_LEISH: Cytotoxicity at 2uM final concentration against transgenic Leishmania Mexicana promastigotes LmPfHT that are glucose transport deficient and complemented with the Plasmodium falciparum hexose transporter. Activity is measured by DNA content using SYBR green in vitro
# [3] = biological target: Glucose transporter (Leishmania mexicana) (UniProt O61059); assay: ST_JUDE_LEISH: Cytotoxicity at 2uM final concentration against transgenic Leishmania Mexicana promastigotes LmGT2 that are glucose transport deficient and complemented with the L. Mexicana glucose transporter 2. Activity is measured by DNA content using SYBR green in vitro
# Sequence of Solute carrier family 2, facilitated glucose transporter member 1 (Homo sapiens) (P11166 whole entry): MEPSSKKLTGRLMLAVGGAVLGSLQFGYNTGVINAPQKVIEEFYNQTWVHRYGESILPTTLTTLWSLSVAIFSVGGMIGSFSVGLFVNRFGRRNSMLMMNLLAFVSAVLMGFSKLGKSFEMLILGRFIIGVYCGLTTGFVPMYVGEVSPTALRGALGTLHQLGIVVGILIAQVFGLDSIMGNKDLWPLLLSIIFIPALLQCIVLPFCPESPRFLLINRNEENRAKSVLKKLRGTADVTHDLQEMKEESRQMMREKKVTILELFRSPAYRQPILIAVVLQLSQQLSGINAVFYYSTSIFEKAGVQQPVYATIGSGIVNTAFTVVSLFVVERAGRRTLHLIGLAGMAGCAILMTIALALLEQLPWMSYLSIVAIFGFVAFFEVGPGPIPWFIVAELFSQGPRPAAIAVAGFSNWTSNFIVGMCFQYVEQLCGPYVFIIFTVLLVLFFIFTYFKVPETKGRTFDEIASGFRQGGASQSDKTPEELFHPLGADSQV
compound,measurement,setting,value
COc1ccc2nccc([C@@H](O)CN3CCC(NCc4nc5c(C#N)cccc5[nH]4)CC3)c2c1,inhibition,[1],3.6%
same,inhibition,[2],3.33%
same,inhibition,[3],3.84%
CCCC(CNCc1cccc(OCC)c1)CNc1cc(=O)c2ccccc2[nH]1 (configuration not stated),inhibition,[1],-0.5%
same,inhibition,[2],-0.45%
COc1ccc(CNCc2ccc(-c3ccc(-c4nc5cc(F)ccc5[nH]4)cc3)cc2)cc1,inhibition,[1],5.49%
same,inhibition,[2],5.38%
same,inhibition,[3],1.74%
COc1ccc2ncc(F)c(CCN3CC(O)C(CNCc4ccc5oc(=O)ccc5c4)C3)c2n1 (configuration not stated),inhibition,[1],8.17%
same,inhibition,[2],6.29%
same,inhibition,[3],5.19%
O=C(NCc1ccccc1)c1ccc(C(=O)NCC2CNCCO2)cc1 (configuration not stated),inhibition,[1],5.08%
same,inhibition,[2],6.24%
same,inhibition,[3],9.54%
COC1CCC(C(=O)Nc2ccc(-c3cccc(-c4nc5cccc(C)c5[nH]4)c3)cc2)CC1 (configuration not stated),inhibition,[1],6.31%
same,inhibition,[2],4.3%
same,inhibition,[3],3.5%
O=C(Nc1ccccc1F)N(CCCn1ccnc1)Cc1csc(-c2ccc(CNCc3ccccc3)cc2)n1,inhibition,[1],-0.67%
same,inhibition,[2],0.06%
same,inhibition,[3],3.14%
CCNc1cc(C(=O)N[C@@H](Cc2ccccc2Cl)[C@H](O)CNC2CCCCC2)cc(N2CCCCS2(=O)=O)c1,inhibition,[1],0.03%
same,inhibition,[2],0.45%
same,inhibition,[3],-2.07%
O=c1cc(NCCC(CNCc2ccc(Br)o2)NCc2cc(Br)cc(Br)c2)[nH]c2ccccc12 (configuration not stated),inhibition,[1],8.13%
same,inhibition,[2],8.45%
same,inhibition,[3],6.87%
CCNc1cc(C)nc(Nc2ccc(NC(=O)c3c(F)cccc3Cl)cc2)n1,inhibition,[1],10.6%
same,inhibition,[2],11%
same,inhibition,[3],2.56%
Cc1ccc(NC(=O)N2CCCN(CCCCCNC(=O)/C=C/c3ccc(Cl)c(Cl)c3)CC2)cc1,inhibition,[1],-1.97%
same,inhibition,[2],-0.68%
O=C(NCCCCN1CCC(c2ccc3c(c2O)CCCC3)CC1)c1ccc(-c2ccc(Cl)cc2)cc1,inhibition,[1],1.35%
same,inhibition,[2],1.06%
same,inhibition,[3],2.37%
CCN(CC)CCN(Cc1ccc(-c2ccc(C(F)(F)F)cc2)cc1)C(=O)Cn1c(CCc2cccc(F)c2F)nc(=O)c2cc(F)ccc21,inhibition,[1],4.48%
same,inhibition,[2],2.96%
same,inhibition,[3],4.5%
CCOC(=O)c1nc(-c2ccc(Cl)cc2)[nH]c1NC(=S)NCCCN1CCOCC1,inhibition,[1],-0.48%
same,inhibition,[2],1.52%
same,inhibition,[3],-2.41%
CCc1cccc(NC(=O)/C=C/c2ccc3c(c2)CN(C)CC3)c1,inhibition,[1],4.53%
same,inhibition,[2],2.31%
same,inhibition,[3],10.2%
O=C(/C=C/c1ccccc1Cl)Nc1ccc(Br)c(OCCN2CCN(CCN3CCOCC3)CC2)c1,inhibition,[1],1.48%
same,inhibition,[2],1.38%
same,inhibition,[3],0.88%
CC(C)c1ccc(CN2CCC(CNC(=O)c3cc(-c4cccc(F)c4)cs3)C2)cc1 (configuration not stated),inhibition,[1],0.2%
same,inhibition,[2],-1.08%
O=C(/C=C/c1ccc(Cl)c(Cl)c1)NCCCCCN1CCC(NC(=O)Nc2cccc(C(F)(F)F)c2)CC1,inhibition,[1],-1.91%
same,inhibition,[2],-0.93%
Cc1nc2ccccc2c(=O)n1NCc1ccc(Cl)c(Cl)c1,inhibition,[1],-1.5%
same,inhibition,[2],-1.58%
same,inhibition,[3],0.11%
Cc1cc2nc(-c3ccc(/C=C/C(=O)NCCc4ccccc4)cc3)[nH]c2cc1C,inhibition,[1],1.09%
same,inhibition,[2],0.54%
same,inhibition,[3],0.56%
CCn1ncc2c(N3CCCC3=O)cc(C(=O)N[C@@H](Cc3ccccc3)[C@H](O)CNC(C)(C)c3cccc(C(F)(F)F)c3)cc21,inhibition,[1],-0.71%
same,inhibition,[2],0.84%
same,inhibition,[3],5.42%
O=[N+]([O-])c1ccc(-n2nc(-c3cccnc3)n(Cc3ccco3)c2=S)c(Cl)c1,inhibition,[1],1.31%
same,inhibition,[2],-1.09%
Cc1cccc2nc(-c3ccc(-c4cccc(CNCc5ccc(S(C)(=O)=O)cc5)c4)s3)[nH]c12,inhibition,[1],12.5%
same,inhibition,[2],9.13%
same,inhibition,[3],9.52%
O=C1CCCN1CCCNCc1ccc(-c2cccc(-c3nc4cc(C(F)(F)F)ccc4[nH]3)c2)cc1,inhibition,[1],1.71%
same,inhibition,[2],-0.32%
same,inhibition,[3],-0.5%
CN(C)CCn1cc(C(=O)c2cc(Cl)ccc2O)cc1-c1nc2ccccc2c(=O)[nH]1,inhibition,[1],0.7%
same,inhibition,[2],-0.71%
same,inhibition,[3],-2.96%
Nc1nc(N)c2c(Oc3cccc(Cl)c3)cccc2n1,inhibition,[1],1.52%
same,inhibition,[2],1.79%
same,inhibition,[3],-1.1%
CCCC(C)NC(=O)/C=C/c1ccccc1-c1cccc(OC)c1 (configuration not stated),inhibition,[1],-0.91%
same,inhibition,[2],-0.01%
COc1ccc(CNCc2ccccc2)cc1-c1ccc(S(=O)(=O)NCCN2CCCC2)c(F)c1,inhibition,[1],18.3%
same,inhibition,[2],13%
same,inhibition,[3],10.7%
Nc1ccc2[nH]cc(C3CCN(CCC4CCN(C(=O)/C=C/c5ccc(Cl)c(Cl)c5)CC4)CC3)c2n1,inhibition,[1],1.27%
same,inhibition,[2],-0.31%
same,inhibition,[3],-0.02%
Cc1cccc(C)c1N1CCN(C2CCC(NC(=O)c3cc4ccccc4[nH]3)CC2)CC1 (configuration not stated),inhibition,[1],1.58%
same,inhibition,[2],-0.69%
same,inhibition,[3],-0.14%
O=C(CCCCCNC(=O)c1ccc(O)c(-c2ccc(Cl)c(Cl)c2)c1)NCCN1CCCC1,inhibition,[1],1.19%
same,inhibition,[2],0.7%
same,inhibition,[3],1.56%
O=C(Nc1ccc(-c2nc3ccccc3[nH]2)cc1)c1ccc([N+](=O)[O-])s1,inhibition,[1],5.3%
same,inhibition,[2],7.89%
same,inhibition,[3],3.02%
COc1nc2c(N3CCN(CCNCc4ccc5c(n4)NC(=O)CS5)CC3)ccnc2cc1F,inhibition,[1],0.45%
same,inhibition,[2],-0.85%
same,inhibition,[3],0.49%
O=C(NCc1ccc(Cl)cc1)c1ccc(C(=O)NCC2CCCN2CC2CCCCC2)cc1 (configuration not stated),inhibition,[1],2.97%
same,inhibition,[2],1.54%
same,inhibition,[3],1.14%
O=C(NCC(=O)N1CCC[C@H]1C(=O)O)[C@@H](Cc1ccccc1)NC(=O)[C@@H]1CCCN1C(=O)CCCc1ccc(O)cc1,inhibition,[1],-2.68%
O=C(Nc1cccc(CN2CCCN(Cc3cccc(O)c3)CC2)c1)c1cc2ccccc2s1,inhibition,[1],-0.14%
same,inhibition,[2],-0.1%
COc1ccccc1N1CCN(C(C(=O)NCc2ccc3c(c2)OCO3)c2ccc(C)cc2)CC1 (configuration not stated),inhibition,[1],-0.94%
same,inhibition,[2],-0.2%
Cc1ccc(NC(=O)N2CCCN(CCCCCNC(=O)/C=C/c3ccc(Cl)c(Cl)c3)CC2)cc1C,inhibition,[1],-0.69%
same,inhibition,[2],-1.17%
Cc1cccc(Nc2nc(NCCCCN)nc3cc[nH]c(=O)c23)c1,inhibition,[1],6.92%
same,inhibition,[2],6.97%
same,inhibition,[3],4.49%
Oc1ccc(CCNCCCCNCCc2ccc(Cl)cc2)cc1O,inhibition,[1],-1.52%
same,inhibition,[2],1.57%
same,inhibition,[3],-2.55%
COc1ccc2nc(C)cc(NCc3cccc4ccccc34)c2c1,inhibition,[1],2.2%
same,inhibition,[2],3.81%
same,inhibition,[3],-0.28%
COc1ccc2nccc(N3CCC(CCNCc4ccc5c(n4)NC(=O)CO5)CC3)c2n1,inhibition,[1],0.66%
same,inhibition,[2],0.67%
same,inhibition,[3],1.8%
CN(CCCCCNC(=O)/C=C/c1ccc(Cl)c(Cl)c1)CCc1c[nH]c2ccccc12,inhibition,[1],20.6%
same,inhibition,[2],20%
same,inhibition,[3],12.6%
CC(C)c1ccc(CN2CCC(NC(=O)c3ccc(-c4cccc(Cl)c4)s3)CC2)cc1,inhibition,[1],5.24%
same,inhibition,[2],4.2%
same,inhibition,[3],7.5%
COc1ccccc1NC(=O)CSc1nc2cccnc2n1-c1ccccc1OC,inhibition,[1],0.89%
same,inhibition,[2],2.24%
same,inhibition,[3],0.14%
NC(=O)c1ccc(C(=O)Nc2cccc(-c3csc(-c4nc5ccccc5[nH]4)c3)c2)cc1,inhibition,[1],9.88%
same,inhibition,[2],8.58%
same,inhibition,[3],8.06%
COc1ccccc1C1CCN(C2CCC(NC(=O)c3ccc4[nH]c(-c5ccc(C)cc5)nc4c3)CC2)CC1 (configuration not stated),inhibition,[1],1.55%
same,inhibition,[2],3.38%
same,inhibition,[3],2.37%
Cc1cc(-c2cccc3c(C(=O)N4CCc5cc6nccc(N7CCN8CCC[C@H]8C7)c6cc54)cccc23)cc(C)n1,inhibition,[1],1.99%
same,inhibition,[2],-1.7%
same,inhibition,[3],2.83%
CN1CCN(CCCN(Cc2cccc(-c3cccc(CNCCc4ccccc4)c3)c2)C(=O)Nc2ccccc2)CC1,inhibition,[1],8.85%
same,inhibition,[2],9.55%
same,inhibition,[3],7.52%
COc1c(C2CCN(CCCCNC(=O)C=Cc3cc4cc(Cl)ccc4o3)CC2)ccc2c1CCCC2,inhibition,[1],2.11%
same,inhibition,[2],0.56%
same,inhibition,[3],0.08%
O=C(Nc1cccc(CN2CCCN(Cc3cccnc3)CC2)c1)c1ccc(Cl)c(Cl)c1,inhibition,[1],5.01%
same,inhibition,[2],4.16%
same,inhibition,[3],5.38%
O=C(Nc1ccsc1)Nc1cccc(-c2cccc(-c3nc4cc(C(F)(F)F)ccc4[nH]3)c2)c1,inhibition,[1],-1.45%
same,inhibition,[2],1.47%
same,inhibition,[3],1.55%
COc1ccc2nc(-c3ccc(C(=O)NCCCN4CCN(c5cc(Cl)ccc5OC)CC4)cc3)[nH]c2c1,inhibition,[1],0.75%
same,inhibition,[2],0.77%
same,inhibition,[3],-0.2%
Cc1cc(N[C@@H](CC(C)C)C(=O)NCc2cccs2)nc(Nc2ccccc2)n1,inhibition,[1],5.66%
same,inhibition,[2],3.95%
same,inhibition,[3],2.84%
COc1cccc(CNC(=O)NC2CCN(c3ccnc(Nc4cc(OC)c(OC)c(OC)c4)n3)C2)c1 (configuration not stated),inhibition,[1],2.39%
same,inhibition,[2],1.6%
same,inhibition,[3],2.88%
COc1ccc(CNC2CCN(C)CC2)cc1-c1ccc(S(=O)(=O)NCCc2ccccn2)s1,inhibition,[1],-2.94%
same,inhibition,[2],-0.03%
same,inhibition,[3],0.29%
CN(C)Cc1ccc2cc(NC(=O)c3ccc(-c4ccc(Cl)cc4)cc3)ccc2c1,inhibition,[1],-1.97%
same,inhibition,[2],3.04%
same,inhibition,[3],2.55%
CN1CCN(Cc2nc(-c3ccc4c(Nc5ccc(Oc6ccccc6)cc5)ccnc4c3)cs2)CC1,inhibition,[1],2.66%
same,inhibition,[2],2.64%
same,inhibition,[3],1.74%
CCC(C)NCc1c(O)ccc2c(CNC(C)CC)c(O)ccc12 (configuration not stated),inhibition,[1],2.24%
same,inhibition,[2],3.63%
same,inhibition,[3],2.13%
CC(C)Oc1cccc(-c2ccc(C(=O)NCC3CCCN(Cc4cccc(C(F)(F)F)c4)C3)s2)c1 (configuration not stated),inhibition,[1],-1.06%
same,inhibition,[2],-1.35%
same,inhibition,[3],-3%
O=C(Nc1ccccc1F)NC1CCN(c2ccnc(Nc3ccc(F)cc3)n2)C1 (configuration not stated),inhibition,[1],0.46%
same,inhibition,[2],0.72%
same,inhibition,[3],0.81%
CS(=O)(=O)NCCCNCc1cccc(-c2cccc(-c3nc4cc(C(F)(F)F)ccc4[nH]3)c2)c1,inhibition,[1],-0.01%
same,inhibition,[2],-4.31%
same,inhibition,[3],-1.5%
O=C(/C=C/c1ccc(Cl)c(Cl)c1)NCCCCCN1CCCN(C(=O)Nc2cccc(F)c2)CC1,inhibition,[1],0.1%
same,inhibition,[2],0.29%
same,inhibition,[3],3.86%
CN1CCN(Cc2cccc(-c3ccc4c(Nc5cc(O)c(Cl)cc5F)ccnc4c3)c2)CC1,inhibition,[1],2.16%
same,inhibition,[2],6.74%
same,inhibition,[3],13%
O=C(NCCNc1ccnc(Nc2ccc(F)cc2)n1)c1cc2ccccc2s1,inhibition,[1],5.85%
same,inhibition,[2],7.62%
same,inhibition,[3],0.69%
CCC(C)(C)n1c(C)cc2c3c(N)nc(N)nc3ccc21,inhibition,[1],71.7%
same,inhibition,[2],77.2%
same,inhibition,[3],63.6%
COc1ccc2cc(C=NNc3nc4ccccc4[nH]3)c(Cl)nc2c1,inhibition,[1],-0.3%
same,inhibition,[2],0.04%
same,inhibition,[3],1.79%
O=C(/C=C/c1ccc(Cl)c(Cl)c1)NCCCCCN1CCCN(C(=S)Nc2ccc(Cl)cc2)CC1,inhibition,[1],1.38%
same,inhibition,[2],1.56%
same,inhibition,[3],1.57%
Cc1cccc(OCC2CCN(c3ncc(C(=O)NC4CC4)cc3Cl)CC2)c1,inhibition,[1],0.26%
same,inhibition,[2],5.86%
same,inhibition,[3],2.26%
O=C(Nc1cccc(-c2nc3ccccc3s2)c1)c1ccccc1[N+](=O)[O-],inhibition,[1],0.94%
same,inhibition,[2],-0.02%
same,inhibition,[3],-0.15%
O=C(NC1CCC(N2CCN(c3cccc4[nH]ccc34)CC2)CC1)c1cc2cccnc2[nH]1 (configuration not stated),inhibition,[1],12%
same,inhibition,[2],13.2%
same,inhibition,[3],7.93%
